# Test results reported in PubChem BioAssay (NCATS).
# Values without a mark were called inactive. Results filed as inconclusive are left out. Entries that show only a call come without a potency. The source made the active and inactive calls. Unless noted, calls follow the shape of the dose curve; as a rule, active = well fitted curve in the direction sought with a large enough effect; inconclusive = small, poorly fitted or top-dose-only effect, or another doubt; inactive = no such curve, though single readings can be large; an effect the other way counts as inactive or inconclusive.
# Tests used:
# [1] = qHTS for inhibitors of adenylyl cyclases using a fission yeast platform: a pilot screen against the NCATS LOPAC library (AID 1347410)
# Outline: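 S. pombe CHP2027 (AC9-GNAS-PDE4D2) carrying a PKA-repressed fbp1-GFP reporter was exposed to LOPAC compounds (final up to 57 µM) for 18 h at 30C in the dark, in EMM with histidine, lysine and uracil; GFP gain-of-signal read by laser scanning cytometry.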
# [2] = biological target: Calcium and integrin-binding protein 1 (Homo sapiens) (UniProt Q99828); test: Validation qHTS for Identification of Calcium Integrin Binding protein 1 (CIB1) Competitor (AID 1508618)
# Sequence of Calcium and integrin-binding protein 1 (Homo sapiens) (Q99828 whole entry, looked up): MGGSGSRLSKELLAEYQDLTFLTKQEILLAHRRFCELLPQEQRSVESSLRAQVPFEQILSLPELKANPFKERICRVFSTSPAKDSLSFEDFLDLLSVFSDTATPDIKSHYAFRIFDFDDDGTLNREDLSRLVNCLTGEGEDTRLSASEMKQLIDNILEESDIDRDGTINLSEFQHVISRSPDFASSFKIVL
# Outline: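 In this qHTS validation, the LOPAC set (up to 114 uM) was tested for blocking CIB1 binding to a fluorescein-tagged alphaIIb peptide, with FP detection at 480/540 nm.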
# Papain (Carica papaya) = Papain (Carica papaya) (UniProt P00784); test: Primary qHTS assay for inhibitors of the protease papain (AID 1645873);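 also: papain turnover of Z-FR-AMC read as the AMC fluorescence gain over 10 min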; also: potency is read from the fitted curve at half-maximal effect
# Sequence of Papain (Carica papaya) (P00784 whole entry, looked up): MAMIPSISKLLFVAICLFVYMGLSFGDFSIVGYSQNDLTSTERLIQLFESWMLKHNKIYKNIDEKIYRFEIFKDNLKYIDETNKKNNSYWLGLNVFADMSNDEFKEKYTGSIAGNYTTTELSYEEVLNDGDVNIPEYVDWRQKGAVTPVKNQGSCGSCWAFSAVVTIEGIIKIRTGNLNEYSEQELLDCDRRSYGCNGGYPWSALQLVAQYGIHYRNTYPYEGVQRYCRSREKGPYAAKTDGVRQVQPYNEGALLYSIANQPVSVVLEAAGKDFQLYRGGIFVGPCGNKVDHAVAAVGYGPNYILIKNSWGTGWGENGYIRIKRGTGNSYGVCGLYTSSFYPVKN
# [3] = biological target: Protein phosphatase 1D (Homo sapiens) (UniProt O15297); test: RapidFire Mass Spectrometry qHTS Assay for Modulators of WT P53-Induced Phosphatase 1 (WIP1) (AID 1347424);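 also: amount of dephosphorylated VEPPL-S-QETFS peptide product formed by WIP1; series mostly up to about 63 µM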
# Sequence of Protein phosphatase 1D (Homo sapiens) (O15297 whole entry, looked up): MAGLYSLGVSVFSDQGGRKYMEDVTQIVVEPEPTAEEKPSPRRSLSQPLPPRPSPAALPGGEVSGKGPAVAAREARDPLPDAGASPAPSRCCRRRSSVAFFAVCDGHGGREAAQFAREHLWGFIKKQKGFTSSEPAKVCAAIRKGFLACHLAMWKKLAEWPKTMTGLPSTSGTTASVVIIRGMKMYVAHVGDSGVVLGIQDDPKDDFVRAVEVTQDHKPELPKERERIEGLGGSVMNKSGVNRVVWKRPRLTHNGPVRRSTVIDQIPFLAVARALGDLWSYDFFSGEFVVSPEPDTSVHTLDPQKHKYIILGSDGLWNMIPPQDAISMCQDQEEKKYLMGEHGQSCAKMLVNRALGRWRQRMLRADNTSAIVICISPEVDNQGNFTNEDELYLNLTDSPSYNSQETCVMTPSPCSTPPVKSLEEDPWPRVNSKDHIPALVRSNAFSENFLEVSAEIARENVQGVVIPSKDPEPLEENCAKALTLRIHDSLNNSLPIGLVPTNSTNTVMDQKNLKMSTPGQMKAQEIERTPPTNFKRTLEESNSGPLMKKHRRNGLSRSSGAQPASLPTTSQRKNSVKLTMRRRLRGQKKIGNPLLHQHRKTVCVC
# Outline: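 10 nM WIP1 + cpd, 1 h RT; + 2 uM VEPPL-pS-QETFS, 5 min RT; stop 0.5% formic acid; labelled product standard 1 uM; RapidFire MS. Buffer 50 mM Tris pH 7.5, 30 mM MgCl2, 1 mM TCEP.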
# [4] = biological target: Protein phosphatase 1D (Homo sapiens) (UniProt O15297); test: Rhodamine-PBP qHTS Assay for Modulators of WT P53-Induced Phosphatase 1 (WIP1) (AID 1347425)
# Outline: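 Steps: enzyme with Rh-PBP sensor and compounds, room-temperature incubation of 1 hr, baseline read, addition of VEPPL-pS-QETFS (10 uM final), kinetic fluorescence reads at 525/598 nm. Activity equals final minus baseline signal.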
# [5] = Primary qHTS for inhibitors of La Crosse Virus (LACV) - induced cell death in SH-SY5Y cells (AID 1508616);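 also: top concentration of the series differs between compounds; higher means more rescue of cells from virus-induced death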
# Outline: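 SH-SY5Y cells (6000/well) plated 24 h, then given compounds by pin transfer and LACV at 0.01 MOI for 6 days at 37C. Viability measured by ATPLite luminescence, normalized to infected DMSO and uninfected DMSO.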
# [6] = biological target: Calcium and integrin-binding protein 1 (Homo sapiens) (UniProt Q99828); test: Primary qHTS for Identification of Calcium Integrin Binding Protein 1 (CIB1) Competitor (AID 1508620);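 also: GST tagged CIB1 binding a fluorescein labelled alphaIIb integrin peptide tracer; top concentration of the series differs between compounds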
# Outline: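 CIB1-GST (1 uM final) and compound incubated 15 min at room temperature before adding FITC-alphaIIb peptide tracer (100 nM final). Competition for binding read by fluorescence polarization (ex 480, em 540) after another 15 min at room temperature.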
# [7] = qHTS to identify inhibitors of the type 1 interferon - major histocompatibility complex class I in skeletal muscle: primary screen against the NCATS Mechanism Interrogation Plate v5.0 (MIPE) Libary (AID 1347411); also: nearly all actives have a fitted effect of over 65% in size
# Outline: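 Immortalized human myoblasts (C25cl48) with HiBit knocked into endogenous HLA-B*08:01 were stimulated with 4 ng/ml IFN-beta and given compounds in 11-point 1:3 titration from 46 uM. After 24 h at 37 C, lytic HiBiT luminescence was read.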
# [8] = biological target: Cytochrome P450 2D6 (Homo sapiens) (UniProt P10635); test: Cytochrome P450 family 2 subfamily D member 6 (CYP2D6) small molecule antagonists: luciferase biochemical (cell-free) qHTS assay (AID 1645840; active = well fitted curve in the direction sought with a large enough effect in the repeat runs; an effect the other way counts as inactive or inconclusive; also: nearly all actives have a fitted effect of over 55% in size; also: potency is read from the fitted curve at half-maximal effect)
# Sequence of Cytochrome P450 2D6 (Homo sapiens) (P10635 whole entry, looked up): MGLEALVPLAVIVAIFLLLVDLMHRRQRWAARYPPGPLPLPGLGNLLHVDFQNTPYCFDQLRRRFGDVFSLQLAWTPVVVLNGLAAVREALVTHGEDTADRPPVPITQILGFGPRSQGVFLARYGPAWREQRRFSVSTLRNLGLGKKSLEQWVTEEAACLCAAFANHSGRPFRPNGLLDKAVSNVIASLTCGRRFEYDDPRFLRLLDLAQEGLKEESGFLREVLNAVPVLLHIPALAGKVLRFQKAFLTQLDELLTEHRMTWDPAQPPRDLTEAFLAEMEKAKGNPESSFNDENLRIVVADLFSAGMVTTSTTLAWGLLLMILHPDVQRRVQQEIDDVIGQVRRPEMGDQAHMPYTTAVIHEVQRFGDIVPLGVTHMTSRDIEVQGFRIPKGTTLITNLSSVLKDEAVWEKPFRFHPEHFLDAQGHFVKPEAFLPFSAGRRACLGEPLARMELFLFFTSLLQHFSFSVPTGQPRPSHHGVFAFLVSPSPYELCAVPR
# Outline: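 P450-Glo luminescent screen: recombinant CYP2D6 enzyme–proluciferin substrate mix preincubated with compound 10 min at room temperature, then NADPH regeneration added for 1 h at room temperature. Detection reagent added for 20 min; luciferin light read as relative luminescence units.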
# [9] = Primary qHTS for inhibitors of nuclear receptor binding SET domain protein 2 (NSD2) in an isogenic RCH-ACV NSD2 p.E1099K mutant (9B) (AID 1645876); also: nearly all actives have a fitted effect of over 70% in size; also: potency is read from the fitted curve at half-maximal effect
# [10] = Validation qHTS assay for inhibitors of Activation Induced Cytidine Deaminase (AID): UDG Counterscreen signal (AID 1347427)
# Outline: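 Counterscreen read of UDG activity (2 U/mL, 4/3x) in the FRET deamination format with AID (1 uM, 4/3x), DJC20/DJC23 substrates (250 nM, 4x), 4 h at room temperature. NaOH stop, fluorescence at 560 ex/665 em.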
# [11] = biological target: Single-stranded DNA cytosine deaminase (Homo sapiens) (UniProt Q9GZX7); test: Validation qHTS assay for inhibitors of Activation Induced Cytidine Deaminase (AID): AID signal (AID 1347429)
# Sequence of Single-stranded DNA cytosine deaminase (Homo sapiens) (Q9GZX7 whole entry, looked up): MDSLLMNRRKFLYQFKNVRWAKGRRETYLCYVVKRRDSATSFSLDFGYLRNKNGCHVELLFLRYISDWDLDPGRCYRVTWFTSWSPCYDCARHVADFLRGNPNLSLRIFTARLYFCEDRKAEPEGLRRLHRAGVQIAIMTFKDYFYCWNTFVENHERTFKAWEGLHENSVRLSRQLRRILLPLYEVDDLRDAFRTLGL
# Outline: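 FRET deamination assay: 1 uM AID (4/3x stock) with UDG, compound up to 114 uM, then 250 nM DJC20/DJC23 substrate (4x stock) for 4 hr at room temperature. NaOH added, 30 min; fluorescence read 540/590 nm.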
# [12] = Primary qHTS for small molecule stabilizers of the endoplasmic reticulum resident proteome: Secreted ER Calcium Modulated Protein (SERCaMP) assay (AID 1508630)
# Outline: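 GLuc-SERCaMP-expressing SH-SY5Y cells, pretreated 16 h with compound, are challenged with thapsigargin to empty ER calcium stores; after 4 h, coelenterazine is added directly to the medium and luminescence is imaged.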
# [13] = A High-Content qHTS Against Drug Library for the Identification of Small Molecules that Inhibit DYT1 Early Onset Primary Dystonia-Associated Cell Pathology (AID 1645839; calls by dose curve; also: series mostly up to about 46 µM)
# Outline: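 In this high-content image screen, delE TorsinA mislocalization in inducible Flp-In 293 cells is scored as %pathology, with cell count serving as the counterscreen. Compound exposure lasts 48 h under tetracycline induction in reduced-serum medium.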
# [14] = biological target: Cytochrome P450 2C9 (Homo sapiens) (UniProt P11712); test: Cytochrome P450 family 2 subfamily C member 9 (CYP2C9) small molecule antagonists: luciferase biochemical (cell-free) qHTS assay (AID 1645842; active = well fitted curve in the direction sought with a large enough effect in the repeat runs; an effect the other way counts as inactive or inconclusive; also: potency is read from the fitted curve at half-maximal effect; nearly all actives have a fitted effect of over 55% in size)
# Sequence of Cytochrome P450 2C9 (Homo sapiens) (P11712 whole entry, looked up): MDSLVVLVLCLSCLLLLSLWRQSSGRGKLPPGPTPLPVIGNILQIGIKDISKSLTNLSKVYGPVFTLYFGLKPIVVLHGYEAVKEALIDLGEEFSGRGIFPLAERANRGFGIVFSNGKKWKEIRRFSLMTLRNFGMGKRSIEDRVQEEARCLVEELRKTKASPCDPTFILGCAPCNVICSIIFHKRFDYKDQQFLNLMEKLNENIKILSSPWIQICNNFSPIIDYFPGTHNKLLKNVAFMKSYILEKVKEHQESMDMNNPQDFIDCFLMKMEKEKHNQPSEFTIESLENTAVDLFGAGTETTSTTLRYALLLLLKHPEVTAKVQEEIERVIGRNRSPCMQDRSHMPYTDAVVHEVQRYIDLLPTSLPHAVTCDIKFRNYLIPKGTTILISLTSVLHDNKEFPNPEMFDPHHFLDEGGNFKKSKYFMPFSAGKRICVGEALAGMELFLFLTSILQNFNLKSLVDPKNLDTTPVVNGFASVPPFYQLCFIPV
# Outline: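 Luminescence, after 20 min with luciferin detection reagent, reflected CYP2C9 turnover during a 1 h NADPH-driven reaction at 37C. Enzyme-substrate mix contained 0.4% bovine serum albumin and was preincubated with compound 10 min at room temperature.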
compound,measurement,setting,value
Nc1nc(OCC2CCCCC2)c2[nH]cnc2n1,outcome,[1],inactive
same,outcome,[2],inactive
same,Potency,Papain (Carica papaya),inactive
O=C(CCSCc1ccco1)NNC(=O)N1Cc2ccccc2Oc2ccc(Cl)cc21,outcome,[1],inactive
same,outcome,[2],inactive
same,Potency,Papain (Carica papaya),inactive
Brc1cc2c(cc1[C@H]1Nc3ccccc3[C@H]3C=CC[C@H]31)OCO2,outcome,[1],inactive
same,outcome,[2],inactive
same,Potency,Papain (Carica papaya),inactive
O=C(NOCC1CC1)c1cc(Br)c(F)c(F)c1Nc1ccc(I)cc1Cl,outcome,[1],inactive
same,outcome,[2],inactive
same,Potency,Papain (Carica papaya),inactive
CC[C@H]1OC(=O)[C@H](C)C(O[C@H]2C[C@@](C)(OC)[C@@H](O)[C@H](C)O2)[C@H](C)[C@@H](OC2O[C@H](C)C[C@H](N(C)C)[C@H]2O)[C@](C)(O)C[C@@H](C)CN(C)[C@H](C)[C@@H](O)[C@]1(C)O (some centres not stated),outcome,[1],inactive
same,outcome,[2],inactive
same,Potency,Papain (Carica papaya),inactive
COc1ccc(C(=O)/C(Cc2cc(OC)c(OC)c(OC)c2)=C(\C(=O)O)c2ccc3c(c2)OCO3)cc1,outcome,[1],inactive
same,outcome,[2],inactive
same,Potency,Papain (Carica papaya),inactive
COC(=O)C1=C(C)NC(C)=C(C(=O)OCC(C)C)C1c1ccccc1[N+](=O)[O-] (configuration not stated),Potency,[3],inactive
same,outcome,[4],inactive
same,Potency,[5],inactive
same,Potency,[6],inactive
Nc1nc2c(ncn2[C@@H]2O[C@H](CO)[C@@H](O)[C@@H]2O)c(=O)[nH]1,outcome,[1],inactive
same,outcome,[2],inactive
same,Potency,Papain (Carica papaya),inactive
S=c1[nH]c(-c2ccccc2)cn1-c1ccccc1,outcome,[1],inactive
same,outcome,[2],inactive
same,Potency,Papain (Carica papaya),inactive
O=C(O)[C@H](CC(=O)N1C[C@H]2CCCC[C@H]2C1)Cc1ccccc1,Potency,[7],inactive
same,Potency,[6],inactive
same,Potency,[8],inactive
same,Potency,[9],inactive
CCCC(CCC)C(=O)OC1CC2CCC(C1)[N+]2(C)C (configuration not stated),outcome,[1],inactive
same,outcome,[2],inactive
same,Potency,Papain (Carica papaya),inactive
COc1ccc(/C=C/c2nc(NCCCN(C)C)c3ccccc3n2)cc1,outcome,[1],inactive
same,outcome,[2],inactive
same,Potency,Papain (Carica papaya),28.2 µM (active)
CC[C@H]1OC(=O)[C@H](C)[C@@H](O[C@H]2C[C@@](C)(OC)[C@@H](O)[C@H](C)O2)[C@H](C)[C@@H](O[C@@H]2O[C@H](C)C[C@H](N(C)C)[C@H]2O)[C@](C)(O)C[C@@H](C)C(=O)[C@H](C)[C@@H](O)[C@]1(C)O,Potency,[7],inactive
same,Potency,[9],inactive
COc1ccc(Br)cc1S(=O)(=O)NC(=O)/C=C/c1ccccc1Cc1ccc2ccccc2c1,outcome,[1],inactive
same,Potency,Papain (Carica papaya),inactive
Nc1nc2ccc(Cl)cc2n2c(-c3ccccc3)nnc12,outcome,[1],inactive
same,outcome,[2],inactive
same,Potency,Papain (Carica papaya),inactive
CCNC(=O)[C@H]1O[C@@H](n2cnc3c(N)nc(NCCc4ccc(CCC(=O)O)cc4)nc32)[C@H](O)[C@@H]1O,Potency,[7],inactive
same,Potency,[10],inactive
same,Potency,[11],inactive
same,Potency,[12],inactive
same,Potency,[9],inactive
COc1ccc(-c2cc(=O)c3c(O)c(OC)c(OC)cc3o2)cc1O,outcome,[1],inactive
same,outcome,[2],inactive
same,Potency,Papain (Carica papaya),inactive
CC1(C)[C@@H](O)CC[C@]2(C)[C@H]3C(=O)C=C4[C@@H]5C[C@@](C)(C(=O)O)CC[C@]5(C)CC[C@@]4(C)[C@]3(C)CC[C@@H]12,Potency,[7],inactive
same,Potency,[6],inactive
same,Potency,[9],inactive
CCNC(=O)[C@H]1O[C@@H](n2cnc3c(N)nc(NCCc4ccc(CCC(=O)O)cc4)nc32)[C@H](O)C1O (some centres not stated),outcome,[1],inactive
same,outcome,[2],inactive
same,Potency,Papain (Carica papaya),inactive
O=C(Nc1ccc2[nH]ncc2c1)C1CCC1,outcome,[1],inactive
same,outcome,[2],inactive
same,Potency,Papain (Carica papaya),inactive
same,Potency,[9],inactive
COCCOc1cc2nc[nH]c(=O)c2cc1OCCOC,outcome,[1],inactive
same,outcome,[2],inactive
same,Potency,Papain (Carica papaya),inactive
S=c1[nH]c2ccccc2s1,Potency,[3],inactive
same,outcome,[4],inactive
same,Potency,[5],inactive
same,Potency,[6],inactive
same,Potency,[12],inactive
same,Potency,[8],29.1 µM (active)
N=C(N)SCCc1ccc(CCSC(=N)N)cc1,Potency,[10],inactive
same,Potency,[11],inactive
same,Potency,[5],inactive
same,Potency,[12],inactive
CCCCCC(O)c1cccc(OCc2ccc3ccccc3n2)c1 (configuration not stated),Potency,[10],inactive
same,Potency,[11],inactive
same,Potency,[5],inactive
same,Potency,[12],inactive
COC(=O)C1=C(C)NC(C)=C(C(=O)OCC(C)=O)C1c1ccccc1[N+](=O)[O-] (configuration not stated),Potency,[3],inactive
same,outcome,[4],inactive
same,Potency,[5],inactive
same,Potency,[6],inactive
same,Potency,[12],inactive
same,Potency,[13],inactive
same,Potency,[14],8.71 µM (active)
same,Potency,[9],11.9 µM (active)
COc1ccccc1N1CCN(CCCCNS(=O)(=O)c2cccc3c(N(C)C)cccc23)CC1,Potency,[10],inactive
same,Potency,[11],inactive
same,Potency,[5],inactive
O=c1[nH]c2ccccc2n1CCCN1CCN(C(c2ccccc2)c2ccccc2)CC1,Potency,[3],inactive
same,outcome,[4],inactive
same,Potency,[5],inactive
same,Potency,[6],inactive
same,Potency,[8],0.055 µM (active)
same,Potency,[9],23.7 µM (active)
Ic1ccc(N2CCN(Cc3c[nH]c4ncccc34)CC2)cc1,Potency,[10],inactive
same,Potency,[11],inactive
same,Potency,[5],inactive
same,Potency,[12],inactive
CCCCN1CCC(n2c(=O)[nH]c3ccccc32)CC1,Potency,[10],inactive
same,Potency,[11],inactive
same,Potency,[5],inactive
same,Potency,[12],inactive
Cc1[nH]cnc1CN1CCc2c(c3ccccc3n2C)C1=O,Potency,[3],inactive
same,outcome,[4],inactive
same,Potency,[5],inactive
same,Potency,[6],inactive
same,Potency,[12],inactive
same,Potency,[13],inactive
same,Potency,[8],7.76 µM (active)
same,Potency,[14],1.55 µM (active)
same,Potency,[9],inactive
N.N.O=C(O)C1(C(=O)O)CCC1.[Pt],Potency,[10],inactive
same,Potency,[11],inactive
same,Potency,[5],inactive
